# According to PubChem BioAssay (Tox21):
# Several values for one entry are separate records, joined by “and”; a condition that tells them apart may be missing. Identical values can stand only once. Inconclusive results are not listed. Values without a mark were called inactive. Activity calls are given as the source filed them. Calls follow the shape of the dose curve; as a rule, active = well fitted curve in the direction sought with a large enough effect in the repeat runs; inconclusive = weak or mixed curves; inactive = no such curve, though single readings can be large; an effect the other way counts as inactive or inconclusive.
# Assays:
# [1] = A CellTox Green Cytotoxicity Assay to monitor cytotoxicity in HEK293 cells - 40 hour (AID 1224871); also: nearly all actives have a fitted effect of over 45% in size; also: potency is read from the fitted curve at half-maximal effect
# In short: (§1)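 Homogeneous no-lysis format: HEK293 cell suspension mixed with CellTox Green reagent, seeded, incubated 5 h at 37 C/5% CO2, then dosed by pintool with compound in DMSO.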
# [2] = qHTS RealTime-Glo MT Cell Viability Assay in HEK293 cells - 16 hour (AID 1224872); also: nearly all actives have a fitted effect of over 50% in size; also: potency is read from the fitted curve at half-maximal effect; as to activity change, negative = cytotoxicity: top concentration of the series differs between compounds
# In short: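 HEK293 cells were seeded at 600 cells/well together with NanoLuc luciferase and cell-permeant prosubstrate, preincubated 5 h at 37 C/5% CO2, then given compound in DMSO by pintool. Luminescence from viable-cell prosubstrate reduction was read repeatedly over 40 h.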
# [3] = qHTS RealTime-Glo MT Cell Viability Assay in HEK293 cells - 40 hour (AID 1224874); settings: RealTime-Glo luminescence; max response: hits give low values; also: nearly all actives have a fitted effect of over 50% in size; also: potency is read from the fitted curve at half-maximal effect
# In short: (§2)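 Measured as luminescence from the same continuously cultured HEK293 wells at successive time points (0, 8, 16, 24, 32, 40 h) after compound addition. Reagent present from seeding; dosing at 5 h; incubation 37 C.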
# [4] = A CellTox Green Cytotoxicity Assay to monitor cytotoxicity in HepG2 cells - 24 hour (AID 1224878); also: nearly all actives have a fitted effect of over 45% in size; also: potency is read from the fitted curve at half-maximal effect
# In short: (§3)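 Fluorescent DNA-binding dye, 600 HepG2 cells/well, 5 h preincubation then compound in DMSO; same plates read at 0–40 h, 37 C.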
# [5] = A CellTox Green Cytotoxicity Assay to monitor cytotoxicity in HepG2 cells - 40 hour (AID 1224879); also: nearly all actives have a fitted effect of over 40% in size; also: potency is read from the fitted curve at half-maximal effect
# In short: as §3
# [6] = qHTS RealTime-Glo MT Cell Viability Assay in HEK293 cells - 0 hour (AID 1224880); also: top concentration of the series differs between compounds; nearly all actives have a fitted effect of over 45% in size
# In short: as §2
# [7] = qHTS RealTime-Glo MT Cell Viability Assay in HepG2 cells - 8 hour (AID 1224873); also: nearly all actives have a fitted effect of over 55% in size; also: potency is read from the fitted curve at half-maximal effect
# In short: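 HepG2 cells mixed with RealTime-Glo MT reagents (NanoLuc plus cell-permeant prosubstrate) were seeded at 600 cells/well, incubated 5 h at 37 C/5% CO2, then pinned with compounds in DMSO; nonlytic luminescence tracked viability during 40 h treatment.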
# [8] = A CellTox Green Cytotoxicity Assay to monitor cytotoxicity in HEK293 cells - 24 hour (AID 1224875); also: nearly all actives have a fitted effect of over 45% in size; also: potency is read from the fitted curve at half-maximal effect; as to activity change: series mostly up to about 77 µM
# In short: as §1
# [9] = A CellTox Green Cytotoxicity Assay to monitor cytotoxicity in HepG2 cells - 16 hour (AID 1224876); also: nearly all actives have a fitted effect of over 45% in size; also: potency is read from the fitted curve at half-maximal effect
# In short: as §3
# [10] = qHTS RealTime-Glo MT Cell Viability Assay in HepG2 cells - 32 hour (AID 1224877); also: nearly all actives have a fitted effect of over 55% in size; also: potency is read from the fitted curve at half-maximal effect
# In short: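 HepG2 cells were seeded at 600 cells/well together with NanoLuc luciferase and a cell-permeant prosubstrate, preincubated 5 h at 37 C/5% CO2, then pin-dosed with compounds in DMSO. Nonlytic luminescence from viable cells was read at each time point.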
# % is scaled to controls: 0 for no effect and ±100 for the full control effect.
SMILES,Potency [1],Potency [2],Potency [3],Potency [4],Potency [5],Potency [6],Potency [7],Potency [8],Potency [9],cytotoxicity increase [9],"activity change, negative = cytotoxicity [6]",Potency [10],max response [3] [%]
CC(C)(C)NC(=O)[C@@H]1C[C@@H]2CCCC[C@@H]2CN1C[C@@H](O)[C@H](Cc1ccccc1)NC(=O)[C@H](CC(N)=O)NC(=O)c1ccc2ccccc2n1,55.7 µM (active),24.9 µM (active),17.6 µM (active),55.7 µM (active),49.6 µM (active),–,–,–,–,–,–,–,–
O=C1Cc2cc(CCN3CCN(c4nsc5ccccc45)CC3)c(Cl)cc2N1,26.8 µM (active),23.9 µM (active),–,–,–,inactive,–,–,–,–,–,–,–
N=C1N=C(N)c2ccccc21,inactive,–,24.5 µM (active),–,43.6 µM (active),–,inactive,inactive,inactive,–,–,–,–
CCN1/C(=C/C=C/c2sc3ccccc3[n+]2CC)Sc2ccccc21,9.28 µM (active),1.04 µM (active),0.0585 µM (active),1.85 µM (active),1.17 µM (active),–,–,–,–,-2.11% [at 15.8 µM],-8.36% [at 15.8 µM],–,–
CC[C@@]1(O)C(=O)OCc2c1cc1n(c2=O)Cc2cc3c(CN(C)C)c(O)ccc3nc2-1,21.3 µM (active),–,0.0756 µM (active),10.7 µM (active),7.56 µM (active),inactive,inactive,23.9 µM (active),–,–,–,–,–
CC/C(=C(\c1ccc(O)cc1)c1ccc(OCCN(C)C)cc1)c1ccccc1,43.8 µM (active),24.6 µM (active),17.4 µM (active),55.1 µM (active),55.1 µM (active),inactive,–,49.1 µM (active),–,–,–,61.8 µM (active),–
OCCN(CCO)c1nc(N2CCCCC2)c2nc(N(CCO)CCO)nc(N3CCCCC3)c2n1,19 µM (active),–,26.8 µM (active),23.9 µM (active),23.9 µM (active),inactive,inactive,21.3 µM (active),23.9 µM (active),–,–,inactive,–
O=C1c2c(O)ccc(Nc3ccc(CCO)cc3)c2C(=O)c2c([N+](=O)[O-])ccc(O)c21,inactive,–,–,inactive,inactive,–,–,inactive,inactive,–,–,inactive,-18.6
Cc1ccc(O)c2ncccc12,–,inactive,–,–,7.56 µM (active),inactive,inactive,inactive,inactive,–,–,inactive,-18.6
Cc1cc(=O)oc2cc(N(C)C)ccc12,inactive,–,–,inactive,inactive,inactive,–,inactive,inactive,–,–,inactive,–
O=C(Oc1cccc2cccnc12)c1ccccc1,–,inactive,–,–,0.477 µM (active),inactive,inactive,inactive,–,–,–,–,-33.8
Clc1ccc2cc3ccccc3cc2c1,inactive,–,–,inactive,–,–,inactive,inactive,inactive,–,–,inactive,–
CCCCCCOC(=O)c1ccc(O)cc1,–,43.7 µM (active) and 21.9 µM (active),43.7 µM (active) and 21.9 µM (active),43.7 µM (active) and 9.77 µM (active),43.7 µM (active) and 11 µM (active),inactive,inactive,inactive,8.71 µM (active),–,–,inactive,–
CCCC(=O)OC[C@@H](OC(=O)CCC)[C@@H](OC(=O)CCC)[C@H](Cn1c2nc(=O)[nH]c(=O)c-2nc2cc(C)c(C)cc21)OC(=O)CCC,21.3 µM (active),–,–,21.3 µM (active),21.3 µM (active),inactive,–,21.3 µM (active),19 µM (active),–,–,–,-24.9
C=C(C)C(=O)OCC(O)COc1ccc(C(C)(C)c2ccc(OCC(O)COC(=O)C(=C)C)cc2)cc1 (stereo unspecified),–,9.77 µM (active),13.8 µM (active),inactive,43.6 µM (active),–,19.5 µM (active),inactive,inactive,–,–,21.9 µM (active),–
CC(C)n1nc(-c2cc3cc(O)ccc3[nH]2)c2c(N)ncnc21,–,0.477 µM (active),0.19 µM (active),–,23.9 µM (active),inactive,inactive,inactive,inactive,–,–,–,–
CNCc1cc(F)ccc1Oc1ccc(Cl)c(Cl)c1,49 µM (active),–,43.6 µM (active),49 µM (active),49 µM (active),–,–,49 µM (active),54.9 µM (active),–,–,54.9 µM (active),–
COc1cccc2c1C(=O)c1c(O)c3c(c(O)c1C2=O)C[C@@](O)(C(=O)CO)C[C@@H]3O[C@H]1C[C@H](N)[C@H](O[C@@H]2CCCCO2)[C@H](C)O1,inactive,–,0.19 µM (active),9.52 µM (active),1.51 µM (active),inactive,–,inactive,23.9 µM (active),–,–,1.9 µM (active),–
C/C=C(\C)C(=O)OCc1ccccc1,–,inactive,–,inactive,inactive,inactive,inactive,inactive,inactive,–,–,inactive,-2.09
CCCCCOc1ccccc1/C(=C\SC)n1ccnc1,inactive,–,–,inactive,–,inactive,inactive,inactive,inactive,–,–,inactive,–
